Source: PubChem BioAssay (Broad Institute)
Hedgehog inh: Hedgehog pathway signaling inhibitors, primary screen, luminescence, Shh-LIGHT2 cells, Gli-luciferase | Shh-LIGHT2 Gli-luciferase reporter, 30 h | inhibition, % (no concentration beside the values) | 22,000 compounds, 2.1% hits | AID 2313, 2010;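 active = mean inhibition across valid replicates above about 65%, limit read from the data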;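 also: pathway switched on by Shh-conditioned medium diluted 1 in 25 in low serum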
NOMO-1 viab: NOMO-1 AML cell viability reduction, primary screen, STK33 inhibitor project, CellTiter-Glo luminescence | NOMO-1 AML viability, 72 h | inhibition, % (no concentration beside the values) | AID 2330, 2010 | 37,000 compounds, 7.5% hits; in the data active = inhibition above about 80%
PD-1 reversal: activators reversing PD-1 mediated T-cell inhibition, primary screen, luminescence, primary human CD4 T cells, PD-L1 beads | CellTiter-Glo 96 h | activation, % (no concentration beside the values) | 29,000 tested, under 10 active | AID 2316, 2010; call rule not given here;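 also: 0% = median vehicle wells and 100% = positive control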
MITF inh: inhibitors of MITF, primary screen, MITF inhibitor project, cell-based, luminescence | 37,000 compounds, 0.28% hits | AID 2240, 2010 | TRPM1 promoter luciferase, 24 h | inhibition, % (concentration not given with the values); in the data active = inhibition above about 85%;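 also: human melanocyte line stably carrying TRPM1 promoter luciferase reporter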
* hit, by the source's call; u = inconclusive; x = no result shown. This is a sample that favours compounds with a hit; in the whole collection about 8.1% have one here.

SMILES	Hedgehog inh	NOMO-1 viab	PD-1 reversal	MITF inh
C[C@@H]1CN([C@@H](C)CO)C(=O)c2cc(NS(=O)(=O)c3ccc(F)cc3)ccc2O[C@@H]1CN(C)Cc1ccc(Oc2ccccc2)cc1	x	112*	x	29
C[C@@H]1CN([C@@H](C)CO)C(=O)Cc2cc(NC(=O)NC3CCCCC3)ccc2O[C@@H]1CN(C)Cc1ccc(Cl)c(Cl)c1	30	111*	x	48
C[C@H](CO)N1C[C@H](C)[C@H](CN(C)Cc2ccc(C(=O)Nc3ccccc3N)cc2)Oc2ccc(NS(=O)(=O)c3cccs3)cc2C1=O	x	109*	-2	24
COc1ccc(NC(=O)Nc2ccc3c(c2)C(=O)N([C@@H](C)CO)C[C@@H](C)[C@H](CN(C)Cc2ccc(-c4ccccc4)cc2)O3)cc1	35	97*	-2	-10
CCn1c(SCC(=O)N2CCN(c3ccccc3)CC2)nnc1-c1ccccc1O	x	16	2	66
C[C@@H]1CN([C@H](C)CO)C(=O)Cc2cc(NC(=O)Nc3ccc(F)cc3)ccc2O[C@H]1CN(C)Cc1ccc(-c2ccccc2)cc1	0	127*	-4	5
CC1=CC(=O)OC(c2ccccc2)C1 (stereo not given)	36	2	1	6
Cc1ccc2oc(-c3cc(NC(=O)COc4ccccc4)ccc3Cl)nc2c1	x	22	2	-21
C[C@@H]1CN([C@@H](C)CO)C(=O)c2cc(NC(=O)Nc3cccc4ccccc34)ccc2O[C@H]1CN(C)CC1CCCCC1	34	56	-1	-14
COc1ccc(S(=O)(=O)N(C)C[C@H]2Oc3c(NC(=O)c4nc5ccccc5s4)cccc3C(=O)N([C@@H](C)CO)C[C@H]2C)cc1	-17	61	x	1
C[C@H](CO)N1C[C@H](C)[C@@H](CN(C)Cc2ccc(Oc3ccccc3)cc2)Oc2ccc(NC(=O)Nc3ccc(C(F)(F)F)cc3)cc2C1=O	-9	128*	x	-9
O=c1c2ccccc2n(Cc2ccc(Cl)cc2)c(=O)n1Cc1ccc(Cl)cc1	x	37	0	-13
CC(Oc1cccc(NC(=O)c2ccccc2Cl)c1)C(=O)c1ccc(Cl)cc1 (stereo not given)	x	27	x	0
Cc1ccc(S(=O)(=O)N(C)C[C@H]2Oc3c(NC(=O)Nc4ccc(C(F)(F)F)cc4)cccc3C(=O)N([C@@H](C)CO)C[C@H]2C)cc1	-24	119*	-7	78
N#Cc1cc2c(nc1SCCS(=O)(=O)c1nc3ccccc3s1)CCCC2	x	112*	-9	-12
Cc1ccc(C(=O)CSc2nc3ccccc3o2)cc1[N+](=O)[O-]	x	1	1	19
CC1CC[C@@]2(OC1)O[C@H]1CC3C4CC=C5C[C@@H](O[C@@H]6O[C@H](CO)[C@@H](O[C@@H]7O[C@@H](C)[C@H](O)[C@@H](O)[C@H]7O)[C@H](O)[C@H]6O[C@@H]6O[C@@H](C)[C@H](O)[C@@H](O)[C@H]6O)CC[C@]5(C)C4CC[C@]3(C)[C@@]1(O)[C@@H]2C (stereo not given in full)	80*	119*	-15	74
O=C(CCSc1nc2ccccc2s1)Nc1ccccc1Cl	x	27	x	86*
C=CCOC(Cn1ccnc1)c1ccc(Cl)cc1Cl (stereo not given)	36	16	x	21
COc1ccc(/C=C/C(=O)CC(=O)/C=C/c2cccc(O)c2OC)cc1O	69*	115*	x	36
C[C@@H]1CN([C@H](C)CO)C(=O)Cc2cc(NC(=O)C3CCCCC3)ccc2O[C@@H]1CN(C)CC1CCCCC1	76*	1	1	-8
C[C@@H]1CN([C@@H](C)CO)C(=O)Cc2cc(NC(=O)Cc3cn(C)c4ccccc34)ccc2O[C@@H]1CN(C)Cc1ccccc1	-14	37	-4	6
C[C@H]1CN([C@@H](C)CO)C(=O)c2cc(NC(=O)c3ccncc3)ccc2O[C@@H]1CN(C)Cc1ccc(C(=O)Nc2ccccc2N)cc1	x	-3	0	-8
Cc1noc(COc2ccccc2)c1C(=O)Sc1ccc(F)cc1F	x	123*	-3	-2
COc1ccc(CN(C)C[C@H]2Oc3c(NC(=O)Nc4ccc(OC)cc4)cccc3C(=O)N([C@H](C)CO)C[C@H]2C)cc1	-7	2	-1	-27
SMILES	Hedgehog inh	NOMO-1 viab	PD-1 reversal	MITF inh
COc1ccc(S(=O)(=O)Nc2cccc3c2O[C@@H](CN(C)CC2CCCCC2)[C@@H](C)CN([C@H](C)CO)C3=O)cc1	71*	34	0	2
COc1ccc(CCNc2nc(C)nc3c2sc2nc4c(cc23)COC(C)(C)C4)cc1OC	x	18	1	-64
CC1CCN(C(=O)c2cc(Cl)ccc2Cl)CC1	10	22	-3	1
C[C@H]1CN([C@@H](C)CO)C(=O)Cc2cc(NS(=O)(=O)c3cccs3)ccc2O[C@@H]1CN(C)Cc1ccc(-c2ccccc2)cc1	-8	89*	x	23
C[C@@H]1CCCCO[C@H](CN(C)Cc2ccc(C(F)(F)F)cc2)[C@@H](C)CN([C@H](C)CO)C(=O)c2cc(NS(=O)(=O)c3ccc(Cl)cc3)ccc2O1	21	82*	x	14
Cc1noc(C)c1S(=O)(=O)Nc1cccc2c1O[C@@H](CN(C)Cc1ccc(C(=O)Nc3ccccc3N)cc1)[C@@H](C)CN([C@H](C)CO)C2=O	x	83*	1	11
COC(=O)c1cc(NC(=O)C(C)N(c2ccc(C)cc2)S(C)(=O)=O)ccc1Cl (stereo not given)	x	38	-2	10
C[C@@H]1CN([C@@H](C)CO)C(=O)c2cc(NC(=O)Nc3ccccc3)ccc2O[C@@H]1CN(C)C(=O)Nc1cccc2ccccc12	17	67	-5	-22
Cc1ccc(S(=O)(=O)Nc2cccc3c2O[C@@H](CN(C)Cc2ccc(C(=O)Nc4ccccc4N)cc2)[C@H](C)CN([C@@H](C)CO)C3=O)cc1	x	u	1	5
C[C@H]1CN([C@@H](C)CO)C(=O)c2cc(NS(=O)(=O)c3ccc(F)cc3)ccc2O[C@@H]1CN(C)Cc1ccc(Cl)c(Cl)c1	19	110*	-2	29
COc1ccc(OC)c(S(=O)(=O)Nc2ccc(O)c3ccccc23)c1	x	127*	-13	70
CCc1ccc(NS(=O)(=O)c2ccc(OC)cc2)cc1	-17	113*	3	16
O=C1CCCC(O)=C1C=Nc1cccc2ccccc12	20	43	0	1
C[C@@H]1CN([C@H](C)CO)C(=O)c2cc(NS(=O)(=O)c3ccccc3)ccc2O[C@@H]1CN(C)Cc1ccc(Cl)c(Cl)c1	x	66	-1	-7
C[C@H](CO)N1C[C@H](C)[C@H](CN(C)Cc2ccc(C(=O)Nc3ccccc3N)cc2)Oc2ccc(NC(=O)Nc3ccccc3)cc2C1=O	x	u	1	-35
CC(C)c1c(O)ccc2c1CCC1C(C)(C)CCC[C@]21C (stereo not given in full)	u	109*	x	106*
COc1ccccc1OCC(=O)Nc1cccc(-c2nnc(-c3ccccc3)o2)c1	x	-19	1	-99
COc1ccc(S(=O)(=O)Nc2ccc3c(c2)C(=O)N([C@H](C)CO)C[C@H](C)[C@@H](CN(C)Cc2ccc(Oc4ccccc4)cc2)O3)cc1	37	66	0	6
O=C(O)COc1cccc(-c2nc3ccccc3s2)c1	x	27	0	105*
O=C(O)c1ccc(NS(=O)(=O)c2cc3c4c(cccc4c2)C(=O)NC3=O)cc1	23	140*	0	24
